# According to PubChem BioAssay AID1347417 (National Center for Advancing Translational Sciences (NCATS), 2020):
# Screen size: about 120,000 compounds; about 5,300 (4.4%) were called active. Roughly 22% stayed inconclusive and do not appear here. The sample as a whole holds a higher share of actives than the screen did. Unmarked numbers belong to inactive results. Calls come from the whole dose curve; as a rule, active = well fitted inhibition curve with a large enough effect; inconclusive = small, poorly fitted or top-dose-only effect; inactive = no such curve, though single readings can be large or run the other way.
# Assay: qHTS Primary assay for Inhibitors of Plasmodium falciparum Dd2 growth in vitro; note: nearly all actives have a fitted effect of over 65% in size;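 for activity, negative = inhibition: plate controls were DMSO vehicle for no effect and reference drug for full effect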
# Settings: P. falciparum Dd2 growth, SYBR Green, 72 h; series mostly up to 28.9 µM; activity, negative = inhibition: at the top concentration
# Procedure, shortened: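 Readout: SYBR Green fluorescence, 485 nm excitation, 535 nm emission, after ~16 h lysis at 37C. Before that, Dd2-infected red cells (2.5% hematocrit) grew 72 h with compound, 29 uM top final concentration.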
# Potency is the fitted concentration of half-maximal effect.
SMILES,"activity, negative = inhibition",outcome,Potency
CCOc1ccccc1NC(=O)N1CCC(n2c(C)cnc2-c2cccnc2)CC1,-0.563%,,
CCOC(=O)c1c(C)[nH]c(CCC(=O)NCCCN2CCN(c3cc(C)ccc3C)CC2)c1C,,,10 µM (active)
O=C1CCC(C(=O)NCc2ccc(-c3cnc4c(Oc5ccccc5)nccn34)cc2)N1 (stereo not drawn),-8.65% [at 44.1 µM],,
O=C(c1ccc2cc[nH]c2n1)N1CCOCC1,13.4% [at 44.1 µM],,
CC(=O)Nc1cccc(-c2nnc3n2CCCC3)c1,-23.7%,,
O=C(NC[C@H]1C[C@@H]2CCN1C[C@@H]2CN1CCN(c2ncccn2)CC1)c1ccc(C(F)(F)F)cc1,,inactive,
CNC(=O)N1CCCN(S(C)(=O)=O)C(c2ccccc2)CC(=O)NCC1 (stereo not drawn),3.9%,,
CCN1C(=O)CCN(C(=O)N(C)C)CC12CCOCC2,30.6%,,
Cc1cc2nc3n(c(=O)c2n1CC(=O)NCc1ccccc1Cl)CCCC3,12.7%,,
COc1ccc(-c2cc([C@H]3CN4CC[C@H]3C[C@@H]4CNS(=O)(=O)Cc3ccccc3)n(C)n2)cc1OC,,,11.2 µM (active)
CCNC(=O)N1CCCC1c1noc(CCC(=O)NCCc2nc3ccccc3[nH]2)n1 (stereo not drawn),,inactive; activator; fitted 3.9811 uM,
CN(C)C[C@@H]1CN(S(C)(=O)=O)C[C@H]1NC(=O)c1ccc2ncccc2c1,4.36%,,
CCOC(=O)c1c(NC(=O)c2ccc(S(=O)(=O)N3CCCC(C)C3)cc2)sc2c1CCN(C(C)C)C2 (stereo not drawn),,,7.94 µM (active)
CCOc1cc(=O)n2c(c1C(=O)Nc1ccc(F)cc1F)CCCC2,,inactive,
CC1CCC(NC(=O)CN2C(=O)NC3(CCS(=O)(=O)CC3)C2=O)CC1 (stereo not drawn),37.9%,,
COc1ccc(-c2noc([C@@H](C)NCc3ccc(F)cc3)c2C(=O)O)cc1,7.52% [at 44.1 µM],,
Cc1nn(-c2ccccc2)c(C)c1CC(=O)NC1CCCc2c1[nH]c1ccccc21 (stereo not drawn),,inactive,
Cc1nc(-c2ccc(C(F)(F)F)cc2)cc([C@H]2CN3CC[C@H]2C[C@@H]3CNC(=O)C2CCC2)n1,-20.9%,,
CC(=O)N[C@@H]1Cc2ccccc2[C@H]1n1ccnc1-c1cc2n(n1)CCNC2,-0.272%,,
O=C1CC(c2ccccc2)N(C(=O)C2CC2)CCCN(C(=O)Cc2cccc(F)c2)CCN1 (stereo not drawn),-7.87%,,
COCCc1noc(-c2ccc(NC(C)c3ncccc3C)nc2)n1 (stereo not drawn),-19.9%,,
CCOC(=O)c1[nH]ncc1C1CC(=O)Nc2c1cnn2Cc1cccnc1 (stereo not drawn),-9.38%,,
CCCCC(CC)CNC(=O)C1CCN(S(=O)(=O)c2cccc3nsnc23)CC1 (stereo not drawn),,inactive,
COc1ccc(C2Cn3nnc(-c4noc(-c5ccccc5)n4)c3CO2)cc1 (stereo not drawn),,inactive,
COc1ccc(-c2cc(N3CCC(NC(=O)c4cccc(C)c4)CC3)n[nH]2)cc1,-10.2%,,

SMILES,"activity, negative = inhibition",outcome,Potency
Cc1nnc(N2CCCC(C(=O)NCCN(C)C)C2)c2nn(-c3ccccc3)c(C)c12 (stereo not drawn),-14.9%,,
COc1ccccc1-c1cc(C(F)(F)F)nc(S(=O)(=O)CCCC(=O)Nc2ccc(F)cc2F)n1,,,8.91 µM (active)
COc1cccc(NC(=O)Nc2ccc3c(c2)N(C)C(=O)c2ccccc2S3)c1,,,12.6 µM (active)
Cn1cc(CNC(=O)C[C@@H]2C[C@H]3O[C@H](CNC4CCCC4)[C@@H](O)[C@H]3O2)cn1,,inactive [at 44.1 µM],
O=C(Nc1ccccc1Cl)N1CCc2nc3cc[nH]n3c(=O)c2C1,-0.962% [at 5.79 µM],,
CCOc1ccccc1NC(=O)N1c2ccccc2CC1c1nc(C(C)C)no1 (stereo not drawn),-4.28% [at 5.79 µM],,
COc1cccc(C(=O)N2CCC(N3C[C@H](O)C[C@H]3C(=O)N3CCC(N4CCCCC4)CC3)CC2)c1,-23%,,
CC(C)OCC(=O)N1CCN(c2nc(-c3ccccc3)nc3c2CCC3)CC1,,,12.6 µM (active)
C[C@H](O)c1onc(-c2ccc(F)cc2)c1C(=O)N1CCC1,-2.21% [at 44.1 µM],,
Cc1cccc(Nc2cc(C)nc(-n3nc(C)cc3C)n2)c1,,,5.62 µM (active)
CCOC(=O)c1c(NC(=O)c2ccc(S(=O)(=O)N(CC)CC)cc2)sc2c1CCCCC2,-18.8%,,
COc1ccc(-c2cc([C@H]3CN4CC[C@H]3C[C@@H]4COC(=O)NC(C)C)nc(C)n2)cc1,,inactive [at 44.1 µM],
CCN1CCN(C(=O)C23CCCC=C2N(C2CCCC2)C(=O)CC3)CC1 (stereo not drawn),,inactive,
Cc1ccc(-n2c(=O)c3cccnc3n2CC(=O)Nc2ccccc2C(F)(F)F)cc1C,,,8.91 µM (active)
O=C(c1cccc(Cl)c1)N1CCN(c2cc(-c3cccs3)[nH]n2)CC1,,inactive,
CC(=O)N1Cc2ccccc2CC2(CCN(Cc3ccc(O)cc3)CC2)C1,-15.7%,,
COc1ccc(CN2C(=O)CO[C@H]3CN(Cc4cccnc4)C[C@H]32)cc1,-27.4% [at 44.1 µM],,
CN1CCc2c([nH]c3ccccc23)C12CCN(C(=O)c1nccc3ccccc13)CC2,,inactive,
Cc1ccc(-c2nnc(Nc3cccc(Br)c3)c3ccccc23)cc1S(=O)(=O)NCC1CCCO1 (stereo not drawn),,,11.2 µM (active)
COCCn1ncc(N2CCC(C(=O)NCc3ccc(C)o3)C2)cc1=O (stereo not drawn),-20.4%,,
CCOC(=O)c1c(C)[nH]c(CCC(=O)NCCCN2CCN(c3cccc(Cl)c3)CC2)c1C,,inactive,
O=C(Cn1nc2c(cc1=O)CCCCC2)Nc1nc(-c2ccncc2)cs1,-14.3%,,
Cc1ccc(C)c(N2CCN(C(=O)Cc3c(C(=O)O)c(C)cn3C)CC2)c1,4.31%,,
CN1CC2(CCN(C(=O)c3cccn3C)CC2)CC1C(=O)N1CCOCC1 (stereo not drawn),2.81%,,
N#Cc1nc(/C=C/c2ccc(F)cc2)oc1NCc1ccc(F)cc1,-2.83%,,

SMILES,"activity, negative = inhibition",outcome,Potency
COc1ccccc1Nc1cc(C(=O)NCCCN(C)C2CCCCC2)c2ccccc2n1,,,10 µM (active)
CN1c2cc(C(=O)Nc3ccccc3)ccc2C(=O)N2CCCCCC21 (stereo not drawn),10.4%,,
Cc1ccc(C(=O)N2CC[C@H](CO)[C@H](NC(=O)C3CC3)C2)cn1,22.4%,,
COc1ccc(-c2cc(N3CCCC(NC(=O)c4cc(F)ccc4Cl)C3)n[nH]2)cc1 (stereo not drawn),,,8.91 µM (active)
CN(CCCn1cccn1)C(=O)C1CCN(C(=O)C2CCCC2)CC1,-0.759%,,
CCOC(=O)N1CCc2c(sc3c2C(=O)NC(c2ccccc2F)N3)C1 (stereo not drawn),-16.9%,,
COCCN1CCCCCC(O)c2cc(C(=O)Nc3cccc(OC)c3)ccc21 (stereo not drawn),-3.74%,,
CCNS(=O)(=O)c1cc(-c2nnc(Nc3cccc(C(F)(F)F)c3)c3ccccc23)ccc1C,-7.56%,,
COc1cccc(C(=O)N2CCCN(C(=O)C3CC3)c3ccccc32)c1OC,0.674%,,
CC1Oc2ccc(NC(=O)c3ccc([N+](=O)[O-])cc3)cc2CN(Cc2ccccc2)C1=O (stereo not drawn),,inactive,
COc1ccc(C(C(=O)O)N2CCCN(c3ccc(F)cc3)CC2)cc1F (stereo not drawn),-9.93%,,
N#Cc1ccc(C(=O)Nc2ccc3n(c2=O)C[C@H]2C[C@@H]3CN(C(=O)NC3CCCCC3)C2)cc1,-19.6%,,
Cc1ccccc1CN1CCC(CNC(=O)c2cc3ccc4cccnc4c3[nH]2)CC1,,,10 µM (active)
CCc1ccc(Sc2cc(C(=O)NCCCOC(C)C)c3ccccc3n2)cc1,-12.5%,,
CCOC(=O)c1c(NC(=O)/C=C/c2ccc(OC)cc2)sc2c1CCC(C)C2 (stereo not drawn),38.9%,,
COc1cccc(NC(=O)N(Cc2cn(C)c3ccccc23)C2CCCCCC2)c1,,,6.31 µM (active)
O=C(C1CC1)N1CCc2cc(Br)cc(S(=O)(=O)N3CCN(c4ccccc4F)CC3)c21,24%,,
Cc1ccccc1CNC(=O)C1CCCN(Cc2cccnc2)CCC(=O)NCC1 (stereo not drawn),-19.7%,,
CC1=Nc2cc(C(=O)NCc3ccc(C)cc3)ccc2Sc2ccc(Cl)cc21,-2.44%,,
O=C1c2cc(N3CCOCC3)nc(-c3cccnc3)c2CN1C1COC1,2.02% [at 44.1 µM],,
COc1ccc(C(=O)Nc2cccc(-c3nnc4n3CCCC4)c2)cc1,,,10 µM (active)
Cn1nccc1CN1CC(Oc2ccc(F)c(F)c2)C1,,inactive [at 44.1 µM],
Cc1ccccc1CNC(=O)c1ccc2c(c1)N(C)C1CCCCN1C2=O (stereo not drawn),,,4.47 µM (active)
CC(C)(C)c1ccnc(N[C@H]2CO[C@H]3[C@@H]2OC[C@H]3OC(=O)Nc2cccc(C(F)(F)F)c2)n1,-5.75%,,
COc1ccccc1C(=O)N1CCC(n2cnnc2C2CC2)CC1,8.5%,,

SMILES,"activity, negative = inhibition",outcome,Potency
CCN(CCCNC(=O)Cn1ncc2c3ccccc3n(C)c2c1=O)Cc1ccccc1,-10.1%,,
CCC(CC)C(=O)N1CC(C(=O)N(C)C)C2(CCOCC2)C1 (stereo not drawn),0.16%,,
Cc1ccccc1CN1CCC(N2CCCC(C(=O)NC3CC3)C2)CC1 (stereo not drawn),-22.1%,,
CC(C)Cc1ccc(S(=O)(=O)N2CCCC2c2nncn2Cc2ccncc2)cc1 (stereo not drawn),-22.2%,,
CC[C@@H](NC(=O)CC1CCN(Cc2ccccc2)CC1)C1CC(O)C1 (stereo partly drawn),1.5%,,
Cc1cccc(N2CCN(C(=O)c3cc4n(n3)CC(c3ccc(Cl)cc3)OC4)CC2)c1 (stereo not drawn),,inactive,
O=C(NCc1ccccc1)[C@@H]1C[C@@H](c2ccc(F)cc2)N([S+](=O)([O-])c2cccnc2)C1,,inactive [at 44.1 µM],
COC[C@@H]1CN(C(=O)COc2cccc(C)c2)C[C@H]1c1nc(C)no1,-10.3%,,
COC(=O)c1cc(NC(=O)CCS(=O)(=O)c2cc(Br)cc3c2N(C(=O)C2CC2)CC3)cc(C(=O)OC)c1,9.63%,,
Cc1ccc(C(=O)N2CCC(CCC(=O)N3CCc4ccccc4C3)CC2)cc1,,inactive,
COc1ccc(OC)c(-c2noc(N3CCN(c4cc(Cl)ccc4C)CC3)n2)c1,,,8.91 µM (active)
COc1cccc(CN2Cc3nc(Nc4cccc(F)c4)ccc3OCC2=O)c1,-23.1% [at 44.1 µM],,
COc1cc(CNCc2ccc(C)c(F)c2F)ccc1OCC(O)CN1CCC(O)CC1 (stereo not drawn),-45.4%,,
COc1ccccc1-c1cc(C(F)(F)F)nc(S(=O)(=O)CCCC(=O)Nc2cc(C)ccc2O)n1,11.2%,,
CC(C)c1nc(C2Cc3ccccc3N2S(=O)(=O)c2cn(C)cn2)no1 (stereo not drawn),,inactive,
CN1CCCCCCN(C(=O)C2CCOCC2)[C@H]2CCC[C@H]2C1=O,6.93%,,
O=C(NCCN1CCCCC1)C1Cn2cccc2C(=O)N1Cc1ccccc1 (stereo not drawn),-22.8%,,
CS(=O)(=O)N1CCCN(C(=O)CN2CCCCCC2)CCNC(=O)CC1c1ccccc1 (stereo not drawn),-8.48%,,
COc1ccc(C(=O)N2CCC(Oc3ncccc3C(=O)N(C)C)C2)c(OC)c1 (stereo not drawn),0.886%,,
COc1ccc(Nc2ncc3c(n2)CCN(C(=O)OC(C)(C)C)C3)cc1,,,5.62 µM (active)
CCOC(=O)C1=CN(CC(=O)Nc2cccc(C(C)C)c2)S(=O)(=O)N=C1C,-4.4%,,
O=C(c1cc(F)ccc1F)N1CCCC(n2cc(-c3nc(C4CC4)no3)nn2)C1 (stereo not drawn),-18.1%,,
CCn1c(=O)c2ccnn2c2ccc(C(=O)NC3CCCCC3)cc21,,inactive,
